Experimental data as given in PubChem BioAssay AID651871 (Sanford-Burnham Center for Chemical Genomics, 2012).
Where “and” joins values, the source holds several entries; their conditions need not be identical. Identical values can stand only once.

test system: H9c2; experiment: cardiomyocyte survival under oxidative or metabolic stress – cell-based, panel, H9c2 and HL-1, ATP luminescence, set 2, SAR follow-up (AID 651871); details: H9c2/HL-1 cardiomyocytes, 2-deoxyglucose stress, with 2-deoxyglucose; run 8, at 79 µM (top of the series);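 further: cells exposed to stressor for 2 h before ATP readout; reference of the scale not given here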

SMILES | activity (protection/inhibition)
COc1ccc2c(c1OC)C(=O)N1c3ccccc3C(=O)N(Cc3cccc(Cl)c3Cl)C21 (stereo not drawn) | 89.8% and 74.3% and -3.43%
CCOC(=O)c1cccc(NC(=O)CNC(=O)c2cc(-c3cc(OC)c(OC)c(OC)c3)nc3ccccc23)c1 | 92.9%
COc1ccc2nc(-c3cc(OC)c(OC)c(OC)c3)cc(C(=O)NCC(=O)Nc3ccc(C(C)=O)cc3)c2c1 | 83.5%
